# Assay results published in PubChem BioAssay (NCI).
# Several values for one entry are separate records, joined by “and”; a condition that tells them apart may be missing. Identical values can stand only once. This is part of a sample that, as a whole, favours compounds with a hit. Of some 83,000 tested, about 20% had one in any assay.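 How to read the values: 0–100, growth inhibition (40 = 60% inhibited); 0, no net growth; -100 to 0, cell death (-40 = 40% of starting cells died; -100 = all dead).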 Values without a mark were called inactive. Activity calls are given as the source filed them. The calls were made as follows: active = growth percent below 10; inactive = the rest.
# Test system: MDA-MB-468 breast
# Test: NCI-60 one-dose screen, 48 h (100 = growth as untreated, 0 = no growth, -100 = all killed)
# Conditions: 10 µM unless noted
row,Compound,growth
1,Cc1ccc(/C=C(\C#N)n2nnc3cc(Cl)c(Cl)cc32)cc1,22.3%
2,COc1ccc2cc(-c3nc4ccccc4s3)c(Cl)nc2c1OC,103%
3,Cc1cc(N(CCCNc2ccnc3cc(Cl)ccc23)Cc2ccco2)nc(N2CCOCC2)n1,80.3%
4,COc1ccc(-n2ncc3c2ccc2cc(S(=O)(=O)c4ccccc4)c(=O)n(C)c23)cc1,94.5%
5,CCCNC(=O)Nc1ccc2cc3ccc(NC(=O)NCCC)cc3nc2c1,-52.4% (active)
6,COc1ccc(/C=N\NC(=O)c2ccc3nc(-c4ccc(Cl)cc4)[nH]c3c2)cc1,24.2%
7,CC1=C(C(=O)Nc2ccc(F)cc2)C(c2ccc(Cl)cc2)C2=C(CC(C)(C)CC2=O)N1 (stereo not given),89.4%
8,CCOC(=O)NCCc1nc2c([nH]1)c(=O)n(C)c(=O)n2C,112%
9,Cc1ccsc1-c1ccc2c(c1)COC2(CCCN(C)C)c1ccc(F)cc1 (stereo not given),-8.34% (active)
10,Cc1[nH]c(=O)[nH]c(=O)c1CCSSCCc1c(C)[nH]c(=O)[nH]c1=O,105%
11,Cn1cc(-c2nonc2-c2cn(C)c3ccc(F)cc23)c2cc(F)ccc21,60.1%
12,Nc1nc(SC/C=C/CCl)c2[nH]cnc2n1,103% and 127%
13,C#C[C@@]1(O)[C@@H](CO)O[C@@H](n2cc(I)c3c(N)ncnc32)[C@@H]1O,-37.7% (active)
14,COC(=O)c1ccc2[nH]c(O)c(C(=Nc3ccc(N(C)C(=O)CN4CCN(C)CC4)cc3)c3ccc(OC)cc3)c2c1,64.5%
15,CNCCNc1nc2ccccc2c2c(=O)c3cccc(OC)c3sc12,20.9%
16,CC(c1ccccc1)n1ccnc1CO (stereo not given),101%
17,COc1ccc2cc(C3=CC(=O)CCC3)ccc2c1,100%
18,COc1ccc(C(=O)OC2C(OC3C(O)COC(O[C@H]4C[C@H]5[C@@H]6CC=C7C[C@@H](O)CC[C@]7(C)[C@H]6CC[C@]5(C)[C@H]4[C@H](C)C(=O)CCC(C)C)C3OC(=O)C(C)C)OCC(O)C2O)cc1 (stereo not given in full),-2.45% (active)
19,NC(=S)N/N=C/c1ccc(OC(=O)COc2ccc(Cl)cc2)cn1,24.6%
20,O=C(CCCCCCSc1nc(-c2ccc(Cl)cc2)cc(-c2ccc(Cl)cc2)n1)NO,32.6%

row,Compound,growth
1,CCc1n(Cc2ccc3ccccc3n2)cc[n+]1Cc1ccc2ccccc2n1,-30.1% (active)
2,O=C(Nc1nc2ccc(S(=O)(=O)Nc3ccc(C4(C(F)(F)F)CC4)cc3)cc2[nH]1)c1cnccn1,-12% (active)
3,COc1ccc(-c2nc(-c3nc4cc(Cl)c(F)cc4[nH]3)c3ccccn23)cc1,54.6%
4,O=C1NC(=S)S/C1=C\c1cc(Br)ccc1O,112%
5,CN1CCN(C(=S)S)CC1,119%
6,CCOc1ccccc1NC1=C(Cl)C(=O)c2nc(C)ccc2C1=O,-90.7% (active)
7,S=C(Nc1ccccc1)c1ccccn1,101%
8,NCCNc1ccc([N+](=O)[O-])cc1,110%
9,Clc1cc(Cl)cc(N2N=C(c3cccc(Nc4ccncc4)c3)CC2c2ccc3c(c2)OCO3)c1 (stereo not given),24.8%
10,Cc1cc(-c2nc3ccccc3s2)ccc1NC(=O)COc1ccc(Cl)cc1,-39% (active)
11,COc1ccc(-c2csc(NC(=O)c3cc(OC)c(OC)c(OC)c3)n2)cc1,86.8%
12,CN1CCN(Cc2ccc(NC(=O)c3[nH]ncc3Nc3ncnc4sc5c(c34)CCCC5)cc2)CC1,-58.7% (active)
13,CCOC(=O)C(=Cc1ccc(-c2ccccc2)cc1)C(=O)OCC,53%
14,C=CCn1c(SCC(=O)Nc2cccc(C(=O)/C=C/c3ccc(Cl)cc3)c2)nc2ccccc2c1=O,107%
15,N#Cc1c(-c2ccccc2)nc(SCC(=O)Nc2nc(-c3ccc(Cl)cc3)cs2)[nH]c1=O,85.7%
16,Cc1ccc(C(=NN=C(N)N)c2ccc(C)cc2)cc1,-42.5% (active)
17,O=C(/C=C/C12c3ccccc3C(c3ccccc31)C1C(=O)NC(=O)C12)c1ccccn1 (stereo not given),-13.1% (active)
18,O=C1/C(=C\c2cccn2Cc2ccc(F)cc2)c2ccccc2N1c1c(Cl)cccc1Cl,9.21% (active)
19,Cc1nn(-c2ccccc2)c(Oc2ccccn2)c1-c1nc2ccccc2s1,80%
20,CCN(CC)c1ccc(/C=C\C(=O)c2ccc(NC(C)=O)cc2)cc1,10.7%
